The source of these data is PubChem BioAssay (NCATS).

Each structure is given as a SMILES string. Records with an inconclusive call do not appear. Calls of active or inactive are those of the source. Unless noted, the rule behind the calls is not given here.

Assay [1] is described as follows: qHTS profiling of the MIPE4 collection as inhibitors of Plasmodium falciparum (3D7) proliferation (AID 743344).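 Note: scaled between DMSO vehicle wells and 0.29 µM artemisinin as full inhibition.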 The conditions noted are these: P. falciparum 3D7 in erythrocytes, SYBR Green DNA fluorescence, 72 h; at 28.5 µM unless noted. In short, it runs like this: (§1)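 Erythrocytes infected with P. falciparum (0.3% parasitemia, 2.5% hematocrit) incubated with compounds 72 h at 37 C, 5% CO2. Lysis with saponin/Triton buffer containing SYBR Green I, overnight at room temperature in the dark; DNA fluorescence (485/535 nm) normalised to 0.29 uM artemisinin and DMSO.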
On the technique in general: qHTS replaces the single test concentration by a dilution series.

The nature of assay [2]: qHTS profiling of the MIPE4 collection as inhibitors of Plasmodium falciparum (DD2) proliferation (AID 743345). The conditions noted are these: P. falciparum Dd2 in erythrocytes, SYBR Green DNA, 72 h; at 28.5 µM unless noted. In short, it runs like this:
as §1

A short description of assay [3]: qHTS profiling of the MIPE4 collection as inhibitors of Plasmodium falciparum (DD2) proliferation (Rep 2) (AID 743346). The conditions noted are these: P. falciparum Dd2 in erythrocytes, SYBR Green DNA, 72 h; at 28.5 µM unless noted. In short, it runs like this: as §1
Assay [4] is described as follows: qHTS profiling of the MIPE4 collection as inhibitors of Plasmodium falciparum (HB3) proliferation (AID 743347).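 Note: plate controls were DMSO vehicle wells for no effect and artemisinin wells for full effect.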 The note with it: P. falciparum HB3 in erythrocytes, SYBR Green DNA, 72 h; at 28.5 µM unless noted. The method, boiled down:
as §1

Assay [5] is described as follows: High-throughput drug toxicity screening in the BPDCN cell line Gen2.2 (AID 1224824).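 Note: cells exposed to compounds for 48 h before reading.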 The note with it: Gen2.2 BPDCN cells; at 45.8 µM (top of the series) unless noted. In short, it runs like this:
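Seed 500 exponentially growing Gen2.2 cells/well; add compounds by pin tool; incubate 48 h, 37 °C, 5% CO2; add CellTiter-Glo, 15 min RT; read luminescence. % activity vs DMSO (100%) and bortezomib (0%).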

Assay [6] can be described thus: High-throughput drug toxicity screening in the BPDCN cell line Cal-1 (AID 1224825). The note with it: Cal-1 BPDCN cell viability, qHTS; at 45.8 µM (top of the series) unless noted. The method, boiled down: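 Exponentially growing Cal-1 cells, 500 per well in phenol red-free RPMI with 10% FBS, were exposed to compounds for 48 h at 37 °C, 5% CO2. Viability was read by CellTiter-Glo luminescence and normalised to DMSO (100%) and 9.2 uM bortezomib (0%).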

Assay [7] is described as follows: qHTS assay for measurement of the activity of small molecule inhibitors on Zika virus induced Caspase-3 activity in human iPSC derived neural progenitor cells (hNPCs) (AID 1224857; active = well fitted curve in the direction sought with a large enough effect; an effect the other way counts as inactive or inconclusive; note: % of control where 0% means no effect; nearly all actives have a fitted effect of over 65% in size). In short, it runs like this: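 Percent inhibition of virus-induced caspase-3/7 luminescence (Caspase-Glo), scaled between uninfected cells and Zika-infected cells. hNPCs received compound 1 hr before ZIKV at 2 FFU/cell, with 6 hours infection at 37 C.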

Assay [8] in a line: qHTS assay for measurement of the activity of small molecule inhibitors on Zika virus induced Caspase-3 activity in human astrocytoma cells (AID 1224859; active = well fitted curve in the direction sought with a large enough effect; an effect the other way counts as inactive or inconclusive;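 note: plate controls were ZIKV-infected untreated cells for no effect and uninfected cells for full effect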). The method, boiled down:
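Luminescent caspase-3/7 read-out (30 min reagent, room temperature) in human SNB-19 cells infected 6 h with ZIKV (2 FFU/cell) after 1 h compound pre-incubation; Data were normalised to uninfected and infected wells.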

A short description of assay [9]: qHTS Screen of the MIPE 4.0 Collection Against Ewings Sarcoma (TC71) (AID 1259253; active = well fitted curve in the direction sought with a large enough effect; an effect the other way counts as inactive or inconclusive; note: nearly all actives have a fitted effect of over 40% in size; note: potency is the fitted concentration of half-maximal effect). The method, boiled down:
(§2)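 Compound titrations go onto adherent log-phase cells 4 h after seeding, incubate 48 h at 37C, then CellTiter-Glo luminescence reports viability relative to DMSO and cell-free controls.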

A short description of assay [10]: qHTS Screen of the MIPE 4.0 Collection Against Ewings Sarcoma (TC32) (AID 1259256; active = well fitted curve in the direction sought with a large enough effect; an effect the other way counts as inactive or inconclusive; note: nearly all actives have a fitted effect of over 45% in size; note: potency is the fitted concentration of half-maximal effect). The method, boiled down: as §2
The nature of assay [11]: qHTS Screen of the MIPE 4.0 Collection Against Ewings Sarcoma (EW8) (AID 1259255; active = well fitted curve in the direction sought with a large enough effect; an effect the other way counts as inactive or inconclusive; note: nearly all actives have a fitted effect of over 35% in size; note: potency is the fitted concentration of half-maximal effect;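 for viability: 100% = DMSO-treated cells and 0% = medium-only wells without cells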). The method, boiled down: as §2
Assay [12] is described as follows: qHTS assay to identify small molecule inhibitors of chordoma cells - UCH-2 (AID 1259356; active = well fitted curve in the direction sought with a large enough effect; an effect the other way counts as inactive or inconclusive; note: % is set by controls: 0 for no effect and ±100 for the full control effect).

Regarding `COc1ccc(-n2c(C)c([N+](=O)[O-])c3ccc(O)cc32)cc1`, in assay [1], the parasite growth, % of DMSO control amounted to 80.7%. This compound displayed a parasite growth remaining, % of DMSO control (lower = more inhibition) in assay [2] of 78.7%. Also, in assay [3], the parasite growth, % of control (lower = inhibition) stood at 45.7%. Moreover, in assay [4], the growth, % of control was determined as 34.7%. For the same compound, in [5], the cell viability, % of control (lower = more cytotoxic) came out at 46.7%. The viability (% of control) in assay [6] was determined as 96.3%. Moreover, the Potency entry in assay [7] and in assay [8] was “inactive” in each case. For the same compound, the Potency in assay [9] was 16.6 µM (active); in assay [10], 26.4 µM (active).
As to `CCC(=O)O[C@]1(C(=O)CO)CC[C@H]2[C@@H]3CCC4=CC(=O)CC[C@]4(C)[C@@H]3CC[C@@]21C`, the parasite growth, % of DMSO control in assay [1] was 37.1%. Besides, in assay [2], the parasite growth remaining, % of DMSO control (lower = more inhibition) amounted to 93.6%. The growth, % of control in assay [4] was 31%. Moreover, the cell viability, % of control (lower = more cytotoxic) in [5] was found to be 84.6%. The same compound gave a viability (% of control) in assay [6] of 81.8%. The Potency result in assay [7], in assay [8], in assay [11] and in assay [10] was “inactive” throughout.
In the case of `CCOC(=O)O[C@]1(C(=O)OCCl)CC[C@@H]2[C@H]3CCC4=CC(=O)C=C[C@]4(C)[C@@H]3[C@@H](O)C[C@@]21C`, the parasite growth, % of DMSO control in [1] came to 48.2%. The compound also returned a parasite growth remaining, % of DMSO control (lower = more inhibition) in assay [2] of 86.4%. This compound returned a parasite growth, % of control (lower = inhibition) in assay [3] of 44.6%. The compound further gave a growth, % of control in assay [4] of 68.7%. Moreover, the cell viability, % of control (lower = more cytotoxic) in assay [5] stood at 84.3%. This compound also yielded a viability (% of control) in assay [6] of 77.6%. Further, the Potency entry in assay [7], in [8] and in assay [9] was “inactive” each time. The outcome in assay [12] was inactive.
`CC1CCC(C(=O)N(c2cc(C#CC(C)(C)C)sc2C(=O)O)C2CCC(O)CC2)CC1` (configuration not stated) had a parasite growth, % of DMSO control in assay [1] of 4.72%. The compound further displayed a parasite growth remaining, % of DMSO control (lower = more inhibition) in assay [2] of 54.5%. Besides, the parasite growth, % of control (lower = inhibition) in [3] was found to be 9.42%. In assay [4], the growth, % of control was 3.91%. Further, in [5], the cell viability, % of control (lower = more cytotoxic) was found to be 50.9%. Further, in assay [6], the viability (% of control) is 92%. For the same compound, the Potency result in assay [7], in assay [8] and in assay [10] was “inactive” each time. In addition, the Potency in [9] was 26.4 µM (active).
For the compound `NC(=O)c1cnc(-c2ccc(C3(N)CCC3)cc2)c(-c2ccccc2)c1`, the parasite growth, % of DMSO control in [1] was 55.3%. Also, the parasite growth remaining, % of DMSO control (lower = more inhibition) in [2] stood at 65.3%. For the same compound, in assay [3], the parasite growth, % of control (lower = inhibition) is 30%. Moreover, the growth, % of control in assay [4] came to 75.7%. Besides, in [5], the cell viability, % of control (lower = more cytotoxic) was determined as 80.1%. In assay [6], this compound registered a viability (% of control) of 67%. The Potency entry in [7], in assay [8] and in assay [9] was “inactive” throughout.
For the compound `COC(=O)N[C@H](C(=O)N1CCC[C@@H]1c1ncc(-c2ccc(-c3ccc(-c4cnc([C@@H]5CCCN5C(=O)[C@@H](NC(=O)OC)C(C)C)[nH]4)cc3)cc2)[nH]1)C(C)C`, the parasite growth, % of DMSO control in assay [1] stood at 9.52%. The compound further had a parasite growth remaining, % of DMSO control (lower = more inhibition) in [2] of 9.13%. The parasite growth, % of control (lower = inhibition) in [3] is 24.9%. Moreover, the growth, % of control in assay [4] was determined as 14.2%. Also, the cell viability, % of control (lower = more cytotoxic) in assay [5] came out at 6.1%. Also, the viability (% of control) in [6] worked out at 28.7%. Besides, the Potency result in assay [7] and in [8] was “inactive” in each case. Also, the Potency in assay [11] and in [10] was 26.4 µM (active) in each case.
With `CC(C)OC(=O)C(C)(C)Oc1ccc(C(=O)c2ccc(Cl)cc2)cc1`, the cell viability, % of control (lower = more cytotoxic) in assay [5] was found to be 250%.
For `COc1ccc(-c2nc(N3CCOCC3)c3sc(CN(C)c4ncc(C(=O)NO)cn4)cc3n2)cn1`, the parasite growth, % of DMSO control in assay [1] was determined as 5.2%. Further, in [2], the parasite growth remaining, % of DMSO control (lower = more inhibition) worked out at 6.7%. The growth, % of control in [4] was 2.4%. For the same compound, the cell viability, % of control (lower = more cytotoxic) in [5] worked out at 8.39%. Moreover, the viability (% of control) in [6] is 2.7%. For the same compound, the Potency entry in [7] and in assay [8] was “inactive” in each case.
Compound `COCCOc1nc(-c2ccc(Cl)c(Cl)c2)n(-c2ccc(NC(=O)CCl)cc2)n1` displayed a parasite growth, % of DMSO control in assay [1] of 20.8%. The parasite growth remaining, % of DMSO control (lower = more inhibition) in assay [2] is 64%. Further, the parasite growth, % of control (lower = inhibition) in [3] was found to be 31.7%. The growth, % of control in assay [4] was 30.2%. Also, in assay [5], the cell viability, % of control (lower = more cytotoxic) was 114%. The compound further showed a viability (% of control) in assay [6] of 37.2%. The Potency result in assay [7] and in assay [8] was “inactive” throughout.
`CC(C)n1cnc2c(NCCCCCCNC(=O)OC(C)(C)C)nc(NCCO)nc21` gave a parasite growth, % of DMSO control in assay [1] of 20.1%. The compound further registered a parasite growth remaining, % of DMSO control (lower = more inhibition) in assay [2] of 60.6%. The compound also gave a parasite growth, % of control (lower = inhibition) in [3] of 24.8%. This compound also returned a growth, % of control in assay [4] of 21.3%. For the same compound, the cell viability, % of control (lower = more cytotoxic) in assay [5] was determined as 186%. Besides, the viability (% of control) in [6] was 100%. For the same compound, the Potency entry in assay [7] and in assay [8] was “inactive” throughout.
